# Key:
# Test in all cases: DAPPL (digital affinity profiling via proximity ligation, sequencing); 10 mM Tris-HCl pH 7.5, 50 mM NaCl, 1 mM DTT, 4% glycerol, room temperature, 30 min; GST-TFs on glutathione beads, 16-mer random dsDNA library, 0.1% formaldehyde crosslink after washing; high values mean tight binding
# FLI1 = target: T1, FLI1 (Homo sapiens, UniProt Q01543 1-452); conditions: protein: recombinant; tags: N-terminal GST; dsDNA, one strand shown
# T1 sequence: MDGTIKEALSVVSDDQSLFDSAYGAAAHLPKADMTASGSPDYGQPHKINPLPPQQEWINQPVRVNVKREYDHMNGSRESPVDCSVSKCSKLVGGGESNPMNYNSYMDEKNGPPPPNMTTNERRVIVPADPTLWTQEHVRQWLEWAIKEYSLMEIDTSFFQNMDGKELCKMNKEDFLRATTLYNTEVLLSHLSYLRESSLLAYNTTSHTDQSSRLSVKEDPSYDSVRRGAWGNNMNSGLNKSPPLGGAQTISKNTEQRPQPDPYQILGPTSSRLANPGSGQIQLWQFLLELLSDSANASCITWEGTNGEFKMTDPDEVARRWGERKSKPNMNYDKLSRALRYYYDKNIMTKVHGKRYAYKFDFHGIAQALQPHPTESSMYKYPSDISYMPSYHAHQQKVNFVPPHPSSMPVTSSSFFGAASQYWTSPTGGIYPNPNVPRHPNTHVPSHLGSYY
# Summary of the method: (§1)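 GST fusions of human transcription factors were expressed in yeast and captured with glutathione beads. Once given DNA barcodes and pooled alongside a tag-only sample, they were incubated for 30 min at room temperature with 200 nmole of a random double-stranded 16-mer DNA library in Tris/NaCl/DTT/glycerol buffer, then washed, crosslinked (0.1% formaldehyde), proximity-ligated, PCR-amplified and sequenced on an Illumina NextSeq500. The binding signal of each hexamer is its read frequency for a factor divided by its frequency for the tag-only sample.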
# ELK1 = target: T2, ELK1 (Homo sapiens, UniProt P19419 1-428); conditions: protein: recombinant; tags: N-terminal GST; dsDNA, one strand shown
# T2 sequence: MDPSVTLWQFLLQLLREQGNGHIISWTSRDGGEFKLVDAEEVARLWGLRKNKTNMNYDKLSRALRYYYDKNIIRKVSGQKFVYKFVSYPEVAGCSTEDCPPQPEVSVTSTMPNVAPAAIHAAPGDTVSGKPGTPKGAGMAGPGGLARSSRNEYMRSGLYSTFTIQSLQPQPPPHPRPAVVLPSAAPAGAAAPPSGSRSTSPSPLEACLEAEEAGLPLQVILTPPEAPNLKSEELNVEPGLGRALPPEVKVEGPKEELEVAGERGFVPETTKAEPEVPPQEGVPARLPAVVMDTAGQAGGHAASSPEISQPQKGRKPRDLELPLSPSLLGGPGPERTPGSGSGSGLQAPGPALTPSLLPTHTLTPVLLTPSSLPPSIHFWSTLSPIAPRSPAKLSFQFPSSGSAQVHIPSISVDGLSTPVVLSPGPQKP
# Summary of the method: as §1
# GABPA = target: T3, GABPA (Homo sapiens, UniProt Q06546 1-454); conditions: protein: recombinant; tags: N-terminal GST; dsDNA, one strand shown
# T3 sequence: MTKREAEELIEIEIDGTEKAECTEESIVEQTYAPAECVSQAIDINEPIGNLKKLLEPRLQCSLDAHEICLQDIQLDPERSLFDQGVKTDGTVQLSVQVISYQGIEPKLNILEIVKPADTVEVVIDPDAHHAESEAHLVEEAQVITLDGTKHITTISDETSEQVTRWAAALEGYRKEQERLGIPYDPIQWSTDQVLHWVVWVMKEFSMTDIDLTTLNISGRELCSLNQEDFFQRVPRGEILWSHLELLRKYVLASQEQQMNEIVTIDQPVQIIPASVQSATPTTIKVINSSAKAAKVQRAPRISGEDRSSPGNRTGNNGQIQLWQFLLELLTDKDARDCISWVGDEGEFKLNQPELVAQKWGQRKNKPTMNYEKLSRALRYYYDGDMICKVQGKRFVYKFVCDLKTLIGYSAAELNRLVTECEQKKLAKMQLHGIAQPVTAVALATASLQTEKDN
# Summary of the method: as §1
# ERG = target: T4, ERG (Homo sapiens, UniProt P11308 1-479); conditions: protein: recombinant; tags: N-terminal GST; dsDNA, one strand shown
# T4 sequence: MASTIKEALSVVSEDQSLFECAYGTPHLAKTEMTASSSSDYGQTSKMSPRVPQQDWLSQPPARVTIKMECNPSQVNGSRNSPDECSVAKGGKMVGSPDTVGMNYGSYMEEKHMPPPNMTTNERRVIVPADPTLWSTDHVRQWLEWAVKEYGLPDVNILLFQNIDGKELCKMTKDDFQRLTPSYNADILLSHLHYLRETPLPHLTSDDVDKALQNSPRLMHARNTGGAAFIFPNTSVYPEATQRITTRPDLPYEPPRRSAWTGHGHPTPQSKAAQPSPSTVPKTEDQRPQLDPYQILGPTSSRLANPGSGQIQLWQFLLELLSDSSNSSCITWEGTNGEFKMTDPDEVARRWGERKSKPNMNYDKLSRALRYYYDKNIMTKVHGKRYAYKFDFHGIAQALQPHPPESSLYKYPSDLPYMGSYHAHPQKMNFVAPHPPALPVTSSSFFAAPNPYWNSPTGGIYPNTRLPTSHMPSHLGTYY
# Summary of the method: as §1
# ELF1 = ELF1 (Homo sapiens, UniProt P32519 1-619); conditions: protein: recombinant; tags: N-terminal GST; dsDNA, one strand shown
# Summary of the method: as §1
# EHF = target: T5, EHF (Homo sapiens, UniProt Q9NZC4 1-300); conditions: protein: recombinant; tags: N-terminal GST; dsDNA, one strand shown
# T5 sequence: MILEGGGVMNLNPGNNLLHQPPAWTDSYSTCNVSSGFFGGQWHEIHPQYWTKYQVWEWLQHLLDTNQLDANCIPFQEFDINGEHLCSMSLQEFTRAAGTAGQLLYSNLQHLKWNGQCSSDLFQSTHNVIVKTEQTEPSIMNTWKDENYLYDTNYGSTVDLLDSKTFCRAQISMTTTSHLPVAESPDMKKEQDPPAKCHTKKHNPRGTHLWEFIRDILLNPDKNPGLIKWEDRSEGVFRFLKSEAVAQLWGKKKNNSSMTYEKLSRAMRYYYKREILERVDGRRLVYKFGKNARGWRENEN
# Summary of the method: as §1
# SPI1 = SPI1 (Homo sapiens, UniProt P17947 1-270); conditions: protein: recombinant; tags: N-terminal GST; dsDNA, one strand shown
# Summary of the method: as §1
# SPIB = SPIB (Homo sapiens, UniProt Q01892 1-262); conditions: protein: recombinant; tags: N-terminal GST; dsDNA, one strand shown
# Summary of the method: as §1
# ELK3 = target: T6, ELK3 (Homo sapiens, UniProt P41970 1-407); conditions: protein: recombinant; tags: N-terminal GST; dsDNA, one strand shown
# T6 sequence: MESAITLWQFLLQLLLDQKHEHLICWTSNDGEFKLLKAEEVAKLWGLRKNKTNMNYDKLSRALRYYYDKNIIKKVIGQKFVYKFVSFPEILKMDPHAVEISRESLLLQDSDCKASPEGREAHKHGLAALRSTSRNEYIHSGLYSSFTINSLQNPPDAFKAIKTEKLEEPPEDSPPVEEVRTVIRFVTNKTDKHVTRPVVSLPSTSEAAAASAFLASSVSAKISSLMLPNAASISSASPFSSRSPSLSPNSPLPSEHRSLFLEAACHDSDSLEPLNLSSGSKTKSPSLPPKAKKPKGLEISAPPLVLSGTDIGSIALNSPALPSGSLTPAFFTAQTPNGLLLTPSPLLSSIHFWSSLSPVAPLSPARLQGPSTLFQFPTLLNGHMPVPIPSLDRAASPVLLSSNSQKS
# Summary of the method: as §1
# FEV = target: T7, FEV (Homo sapiens, UniProt Q99581 1-238); conditions: protein: recombinant; tags: N-terminal GST; dsDNA, one strand shown
# T7 sequence: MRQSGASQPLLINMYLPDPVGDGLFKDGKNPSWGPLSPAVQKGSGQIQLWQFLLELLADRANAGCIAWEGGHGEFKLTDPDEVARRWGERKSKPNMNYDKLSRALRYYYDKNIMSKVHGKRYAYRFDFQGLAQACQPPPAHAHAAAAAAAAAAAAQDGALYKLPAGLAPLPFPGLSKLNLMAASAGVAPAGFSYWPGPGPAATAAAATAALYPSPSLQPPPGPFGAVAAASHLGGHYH
# Summary of the method: as §1
# ETV5 = ETV5 (Homo sapiens, UniProt P41161 1-510); conditions: protein: recombinant; tags: N-terminal GST; dsDNA, one strand shown
# Summary of the method: as §1
# HSF1 = HSF1 (Homo sapiens, UniProt Q00613 1-529); conditions: protein: recombinant; tags: N-terminal GST; chain copies: 3; dsDNA, one strand shown
# Summary of the method: as §1
# SPIC = target: T8, SPIC (Homo sapiens, UniProt Q8N5J4 1-248); conditions: protein: recombinant; tags: N-terminal GST; dsDNA, one strand shown
# T8 sequence: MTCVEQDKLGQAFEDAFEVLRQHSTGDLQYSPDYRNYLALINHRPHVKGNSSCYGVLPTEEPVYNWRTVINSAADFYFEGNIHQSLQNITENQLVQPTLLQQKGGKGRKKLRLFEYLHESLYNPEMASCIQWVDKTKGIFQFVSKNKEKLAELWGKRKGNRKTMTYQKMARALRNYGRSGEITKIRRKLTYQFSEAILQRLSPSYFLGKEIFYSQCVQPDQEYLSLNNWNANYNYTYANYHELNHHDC
# Summary of the method: as §1
# ELF4 = ELF4 (Homo sapiens, UniProt Q99607 1-663); conditions: protein: recombinant; tags: N-terminal GST; dsDNA, one strand shown
# Summary of the method: as §1
# ELK4 = target: T9, ELK4 (Homo sapiens, UniProt P28324-2 1-405); conditions: protein: recombinant; tags: N-terminal GST; dsDNA, one strand shown
# T9 sequence: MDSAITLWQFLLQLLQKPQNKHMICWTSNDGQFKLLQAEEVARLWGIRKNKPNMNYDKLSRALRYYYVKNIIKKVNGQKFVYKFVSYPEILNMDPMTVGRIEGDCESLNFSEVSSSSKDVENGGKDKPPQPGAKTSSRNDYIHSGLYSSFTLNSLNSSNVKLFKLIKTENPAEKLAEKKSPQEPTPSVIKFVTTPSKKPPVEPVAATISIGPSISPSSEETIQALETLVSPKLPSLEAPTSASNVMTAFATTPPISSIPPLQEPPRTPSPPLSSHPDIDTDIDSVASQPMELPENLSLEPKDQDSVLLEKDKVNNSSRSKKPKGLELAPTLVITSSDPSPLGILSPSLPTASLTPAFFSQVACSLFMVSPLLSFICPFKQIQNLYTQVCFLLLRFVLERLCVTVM
# Summary of the method: as §1
# ETV2 = target: T10, ETV2 (Homo sapiens, UniProt O00321 1-342); conditions: protein: recombinant; tags: N-terminal GST; dsDNA, one strand shown
# T10 sequence: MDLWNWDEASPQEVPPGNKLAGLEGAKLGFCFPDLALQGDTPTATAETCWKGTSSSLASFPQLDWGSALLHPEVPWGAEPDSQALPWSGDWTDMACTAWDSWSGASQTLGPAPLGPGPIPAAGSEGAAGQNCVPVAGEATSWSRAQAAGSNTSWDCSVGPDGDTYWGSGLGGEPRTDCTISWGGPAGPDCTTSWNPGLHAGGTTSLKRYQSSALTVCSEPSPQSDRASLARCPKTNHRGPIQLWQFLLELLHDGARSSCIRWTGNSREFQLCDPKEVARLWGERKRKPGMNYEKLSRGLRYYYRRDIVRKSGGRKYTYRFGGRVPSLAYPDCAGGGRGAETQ
# Summary of the method: as §1
# ELF3 = target: T11, ELF3 (Homo sapiens, UniProt P78545 1-371); conditions: protein: recombinant; tags: N-terminal GST; dsDNA, one strand shown
# T11 sequence: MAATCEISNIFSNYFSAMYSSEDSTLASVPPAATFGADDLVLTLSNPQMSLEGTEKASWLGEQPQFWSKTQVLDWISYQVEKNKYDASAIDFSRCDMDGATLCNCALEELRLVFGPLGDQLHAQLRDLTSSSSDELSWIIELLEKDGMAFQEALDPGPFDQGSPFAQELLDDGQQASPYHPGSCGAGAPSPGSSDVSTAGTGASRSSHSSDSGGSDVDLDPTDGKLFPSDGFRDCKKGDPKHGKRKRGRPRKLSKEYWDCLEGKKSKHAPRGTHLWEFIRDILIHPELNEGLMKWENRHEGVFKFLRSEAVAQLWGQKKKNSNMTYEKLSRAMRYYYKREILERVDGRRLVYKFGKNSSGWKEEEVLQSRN
# Summary of the method: as §1
# CRX = CRX (Homo sapiens, UniProt O43186 1-299); conditions: protein: recombinant; tags: N-terminal GST; dsDNA, one strand shown
# Summary of the method: as §1
# ETV1 = ETV1 (Homo sapiens, UniProt P50549 1-477); conditions: protein: recombinant; tags: N-terminal GST; dsDNA, one strand shown
# Summary of the method: as §1
# Sequence of CRX (O43186 whole entry): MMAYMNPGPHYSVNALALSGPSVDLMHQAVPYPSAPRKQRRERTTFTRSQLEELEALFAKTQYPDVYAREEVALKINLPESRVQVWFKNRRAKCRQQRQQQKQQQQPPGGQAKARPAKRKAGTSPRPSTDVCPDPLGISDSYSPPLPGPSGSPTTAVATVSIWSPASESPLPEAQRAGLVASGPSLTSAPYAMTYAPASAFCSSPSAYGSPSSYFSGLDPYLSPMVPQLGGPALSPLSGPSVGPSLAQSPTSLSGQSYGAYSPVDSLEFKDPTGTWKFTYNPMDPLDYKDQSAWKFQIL
# Sequence of ETV1 (P50549 whole entry): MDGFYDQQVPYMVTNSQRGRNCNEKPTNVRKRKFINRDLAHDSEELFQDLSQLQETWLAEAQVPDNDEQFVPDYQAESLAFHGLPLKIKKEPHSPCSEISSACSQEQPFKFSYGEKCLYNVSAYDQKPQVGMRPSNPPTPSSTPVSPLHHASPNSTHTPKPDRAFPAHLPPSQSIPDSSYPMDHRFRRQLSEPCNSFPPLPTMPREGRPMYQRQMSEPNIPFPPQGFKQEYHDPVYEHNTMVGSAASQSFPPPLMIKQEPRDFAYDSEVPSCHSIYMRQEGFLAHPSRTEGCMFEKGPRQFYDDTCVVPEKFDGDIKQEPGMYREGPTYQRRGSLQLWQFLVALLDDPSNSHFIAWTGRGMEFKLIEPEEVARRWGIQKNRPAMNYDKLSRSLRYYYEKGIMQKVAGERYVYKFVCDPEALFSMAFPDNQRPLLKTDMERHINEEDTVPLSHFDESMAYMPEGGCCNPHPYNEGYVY
# Sequence of ETV5 (P41161 whole entry): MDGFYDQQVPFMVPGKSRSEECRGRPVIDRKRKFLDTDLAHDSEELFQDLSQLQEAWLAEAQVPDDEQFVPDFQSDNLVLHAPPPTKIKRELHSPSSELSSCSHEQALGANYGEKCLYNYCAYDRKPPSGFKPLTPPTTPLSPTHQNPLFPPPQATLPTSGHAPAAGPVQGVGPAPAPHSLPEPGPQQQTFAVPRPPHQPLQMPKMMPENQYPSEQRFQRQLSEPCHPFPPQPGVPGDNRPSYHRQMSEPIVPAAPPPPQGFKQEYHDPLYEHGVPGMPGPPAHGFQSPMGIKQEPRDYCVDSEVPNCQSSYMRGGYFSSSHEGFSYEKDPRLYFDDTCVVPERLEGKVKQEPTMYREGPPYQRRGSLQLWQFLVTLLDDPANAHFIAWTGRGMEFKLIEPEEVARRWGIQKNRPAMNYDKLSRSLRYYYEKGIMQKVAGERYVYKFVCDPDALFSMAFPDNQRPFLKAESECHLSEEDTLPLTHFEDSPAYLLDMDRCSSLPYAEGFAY
# Sequence of HSF1 (Q00613 whole entry): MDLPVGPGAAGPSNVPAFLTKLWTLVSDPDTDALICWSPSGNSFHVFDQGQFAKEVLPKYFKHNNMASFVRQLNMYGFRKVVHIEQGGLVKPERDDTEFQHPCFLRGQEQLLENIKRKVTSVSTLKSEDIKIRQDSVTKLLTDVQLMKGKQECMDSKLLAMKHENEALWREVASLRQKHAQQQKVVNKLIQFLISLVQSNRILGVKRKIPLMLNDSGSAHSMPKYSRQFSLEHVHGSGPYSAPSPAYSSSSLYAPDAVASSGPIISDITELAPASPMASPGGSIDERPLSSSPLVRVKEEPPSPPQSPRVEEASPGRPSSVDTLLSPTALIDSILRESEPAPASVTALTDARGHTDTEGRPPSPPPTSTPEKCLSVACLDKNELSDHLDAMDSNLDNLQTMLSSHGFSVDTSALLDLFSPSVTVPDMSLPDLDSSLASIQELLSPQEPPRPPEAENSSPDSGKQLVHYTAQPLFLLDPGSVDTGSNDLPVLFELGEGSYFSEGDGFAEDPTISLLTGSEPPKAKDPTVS
# Sequence of SPIB (Q01892 whole entry): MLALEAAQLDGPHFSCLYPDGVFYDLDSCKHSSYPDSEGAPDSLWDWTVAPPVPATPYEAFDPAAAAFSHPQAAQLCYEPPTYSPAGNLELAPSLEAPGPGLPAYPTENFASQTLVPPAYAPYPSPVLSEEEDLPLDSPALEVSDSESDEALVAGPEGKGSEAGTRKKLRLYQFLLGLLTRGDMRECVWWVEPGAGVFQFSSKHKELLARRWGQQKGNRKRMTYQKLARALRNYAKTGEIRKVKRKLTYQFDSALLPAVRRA
# Sequence of ELF1 (P32519 whole entry): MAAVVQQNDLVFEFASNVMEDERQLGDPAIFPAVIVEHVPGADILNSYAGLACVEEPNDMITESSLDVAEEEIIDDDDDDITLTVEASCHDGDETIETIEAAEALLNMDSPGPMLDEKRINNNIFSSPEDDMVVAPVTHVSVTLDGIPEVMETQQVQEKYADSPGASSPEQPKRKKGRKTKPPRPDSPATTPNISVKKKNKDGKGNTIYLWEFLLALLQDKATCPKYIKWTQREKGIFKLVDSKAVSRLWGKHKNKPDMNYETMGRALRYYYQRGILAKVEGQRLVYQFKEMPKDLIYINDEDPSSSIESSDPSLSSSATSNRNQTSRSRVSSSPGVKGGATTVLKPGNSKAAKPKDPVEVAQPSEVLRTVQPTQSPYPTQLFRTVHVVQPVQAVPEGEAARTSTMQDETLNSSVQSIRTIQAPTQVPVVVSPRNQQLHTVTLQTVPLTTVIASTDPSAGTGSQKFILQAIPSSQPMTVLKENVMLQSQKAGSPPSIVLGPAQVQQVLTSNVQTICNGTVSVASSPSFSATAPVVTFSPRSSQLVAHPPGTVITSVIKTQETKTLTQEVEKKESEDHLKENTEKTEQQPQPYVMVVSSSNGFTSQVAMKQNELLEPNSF
# Sequence of ELF4 (Q99607 whole entry): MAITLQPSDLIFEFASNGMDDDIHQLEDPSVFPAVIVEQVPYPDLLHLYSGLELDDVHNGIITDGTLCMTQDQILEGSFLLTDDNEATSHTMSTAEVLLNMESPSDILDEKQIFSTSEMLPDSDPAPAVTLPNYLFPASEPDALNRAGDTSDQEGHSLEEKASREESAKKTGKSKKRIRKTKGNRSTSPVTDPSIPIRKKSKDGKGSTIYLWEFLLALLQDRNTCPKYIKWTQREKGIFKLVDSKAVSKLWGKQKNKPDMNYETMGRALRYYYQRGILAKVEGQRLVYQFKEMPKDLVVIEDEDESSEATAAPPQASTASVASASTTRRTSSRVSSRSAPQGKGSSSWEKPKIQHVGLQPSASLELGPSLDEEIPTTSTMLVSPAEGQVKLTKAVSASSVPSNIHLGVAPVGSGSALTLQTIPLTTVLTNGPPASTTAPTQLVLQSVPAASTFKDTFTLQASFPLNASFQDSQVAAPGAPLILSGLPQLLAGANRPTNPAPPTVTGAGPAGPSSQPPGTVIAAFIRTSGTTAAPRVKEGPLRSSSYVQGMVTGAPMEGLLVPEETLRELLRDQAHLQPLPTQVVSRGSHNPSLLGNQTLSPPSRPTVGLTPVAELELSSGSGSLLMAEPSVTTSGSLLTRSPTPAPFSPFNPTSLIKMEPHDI
sequence,measurement,setting,value
TACTGT,binding signal,FLI1,"1.15 fold enrichment (6-mer frequency, TF over GST control)"
same,binding signal,ELK1,"1.21 fold enrichment (6-mer frequency, TF over GST control)"
same,binding signal,GABPA,"1.13 fold enrichment (6-mer frequency, TF over GST control)"
same,binding signal,ERG,"1.12 fold enrichment (6-mer frequency, TF over GST control)"
same,binding signal,ELF1,"1.12 fold enrichment (6-mer frequency, TF over GST control)"
same,binding signal,EHF,"1.19 fold enrichment (6-mer frequency, TF over GST control)"
same,binding signal,SPI1,"1.11 fold enrichment (6-mer frequency, TF over GST control)"
same,binding signal,SPIB,"1.12 fold enrichment (6-mer frequency, TF over GST control)"
same,binding signal,ELK3,"1.11 fold enrichment (6-mer frequency, TF over GST control)"
same,binding signal,FEV,"1.11 fold enrichment (6-mer frequency, TF over GST control)"
same,binding signal,ETV5,"1.15 fold enrichment (6-mer frequency, TF over GST control)"
same,binding signal,HSF1,"1.05 fold enrichment (6-mer frequency, TF over GST control)"
same,binding signal,SPIC,"1.1 fold enrichment (6-mer frequency, TF over GST control)"
same,binding signal,ELF4,"1.12 fold enrichment (6-mer frequency, TF over GST control)"
same,binding signal,ELK4,"1.25 fold enrichment (6-mer frequency, TF over GST control)"
same,binding signal,ETV2,"1.34 fold enrichment (6-mer frequency, TF over GST control)"
same,binding signal,ELF3,"1.03 fold enrichment (6-mer frequency, TF over GST control)"
same,binding signal,CRX,"1.11 fold enrichment (6-mer frequency, TF over GST control)"
same,binding signal,ETV1,"1.17 fold enrichment (6-mer frequency, TF over GST control)"
